Compounds with a hit are over-represented: about 1.1% of the library has one in this group of screens.
NR2F2 inh: blocks human COUP-TFII nuclear receptor. inhibition, % at 8.6 µM. P24468. 370,000 tested, 0.7% active. HEK293T NGFI-A luciferase reporter, luminescence;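 active = inhibition above a per-plate cutoff, mean inhibition of test wells between control levels plus 3 SD, cut at about 38% in these data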;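 also: cells cotransfected with COUP-TFII expression vector driving the NGFI-A reporter; 0% = median of COUP-TF2 test wells and 100% = reporter-only cells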
NCOA3 inh: inhibits human SRC3 coactivator. inhibition, % at 3.6 µM. Q9Y6Q9. HEK293 GAL4-SRC3 luciferase reporter, luminescence. 360,000 tested, 0.17% active;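 active = inhibition above a per-campaign cutoff, the mean of all compounds plus 3 SD, cut at about 60% in these data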;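 also: 0% = DMSO-treated cells and 100% = gossypol-treated cells at 36 µM; higher means less SRC3-driven luciferase light from the GAL4 reporter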
SRC2 inh: human SRC2 (NCOA2) inhibition; Q15596; HEK293 GAL4-SRC2 luciferase reporter, luminescence; inhibition, % at 9 µM; 370,000 tested, 0.17% active; AID 651957;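 active = inhibition above the mean inhibition of all tested compounds plus 3 SD, set per campaign, cut at about 52% in these data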;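 also: 0% = DMSO treated cells and 100% = cells given Gossypol at 36 µM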
NCOA1 inh: human NCOA1 inhibition; Q15788; HEK293 GAL4-SRC1 luciferase reporter, luminescence; inhibition, % at 3.6 µM; 360,000 tested, 0.12% active;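 active = inhibition above the campaign mean plus 3 SD, with each screening campaign given its own cutoff, cut at about 60% in these data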;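 also: 0% = DMSO treated cells and 100% = gossypol at 36 µM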
GalR3 antag: blocks the human galanin receptor 3 | HEK293 GalR3-CNG cAMP membrane potential fluorescence; galR3 body fused to GalR1 C-terminus | 360,000 tested, 0.44% active | O60755 | inhibition, % at 3 µM;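 active = inhibition above the screen-wide average plus 3 SD, cut at about 13% in these data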;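 also: forskolin and galanin both at EC90 stimulate the cells; cAMP rise reported by CNG channel membrane potential dye signal; 0% = forskolin plus galanin with DMSO and 100% = forskolin alone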
LRH-1 inv ag: suppresses constitutive activity of human LRH-1. HEK293T StAR-luciferase reporter, LRH-1 transfected, 24 h. O00482. AID 602396. 360,000 tested, 0.13% active. inhibition, % at 3.6 µM;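 active = inhibition above the mean inhibition of all tested compounds plus 3 SD, cut at about 73% in these data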;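 also: 0% = DMSO wells and 100% = reporter-only cells lacking LRH-1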
Target sequence (O00482 whole entry, looked up): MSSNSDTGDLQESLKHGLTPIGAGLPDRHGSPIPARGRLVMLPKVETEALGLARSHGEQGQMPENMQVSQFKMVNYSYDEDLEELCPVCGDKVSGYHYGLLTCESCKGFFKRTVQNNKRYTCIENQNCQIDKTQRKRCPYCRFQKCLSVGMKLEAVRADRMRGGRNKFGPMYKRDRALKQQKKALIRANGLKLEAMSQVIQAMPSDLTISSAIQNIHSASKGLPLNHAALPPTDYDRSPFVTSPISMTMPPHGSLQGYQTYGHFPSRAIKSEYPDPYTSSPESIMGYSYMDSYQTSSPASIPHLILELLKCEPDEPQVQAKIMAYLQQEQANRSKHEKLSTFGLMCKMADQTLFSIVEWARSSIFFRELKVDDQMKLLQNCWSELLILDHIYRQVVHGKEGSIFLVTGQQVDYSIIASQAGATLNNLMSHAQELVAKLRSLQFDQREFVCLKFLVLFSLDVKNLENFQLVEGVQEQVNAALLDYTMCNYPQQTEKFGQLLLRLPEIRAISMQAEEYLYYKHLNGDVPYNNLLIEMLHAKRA
VP16 Luc counter: inhibits VP16 reporter, flagging COUP-TFII antagonist hits; HEK293 Gal4-VP16 luciferase reporter, luminescence; inhibition, % at 8.5 µM; 2,500 tested, 25% active; shares compounds with NR2F2 inh; in the data active = inhibition above about 13%
COUP-TFII conf: COUP-TFII (NR2F2) inhibition, confirmation assay. shares compounds with NR2F2 inh. HEK293 NGFI-A luciferase reporter, luminescence. inhibition, % at 8.5 µM. 2,500 tested, 45% active. AID 687008;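 active = mean inhibition over three repeats above a set limit taken from the earlier primary screen, cut at about 38% in these data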;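 also: 100% = cells given the luciferase reporter alone without the COUP-TF2 vector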
The depositor's hits bear a star.

What do the screens show for `Cc1cc(C)n(CCNS(=O)(=O)c2ccc(C)c(C)c2)n1`?
NR2F2 inh: 3; NCOA3 inh: 0; SRC2 inh: -32; NCOA1 inh: 4; GalR3 antag: -8; LRH-1 inv ag: 9

How did COc1ccc(C2Nc3ccc4ccccc4c3-c3c2c(=O)oc2ccccc32)cc1 (stereo unspecified) do in these assays?
NR2F2 inh: -5; NCOA3 inh: 9; SRC2 inh: -6; NCOA1 inh: 12; GalR3 antag: -6; LRH-1 inv ag: 3

How did O=C(Cc1ccc(Cl)cc1)Nc1ccncc1 do in these assays?
NR2F2 inh: 40*; NCOA3 inh: 21; SRC2 inh: 18; NCOA1 inh: 6; GalR3 antag: -6; LRH-1 inv ag: 33; VP16 Luc counter: -3; COUP-TFII conf: 8

What do the screens show for `COc1ccccc1C(=O)Nc1nnc([C@@H]2C[C@H](O)[C@@H](CO)O2)s1`?
NR2F2 inh: -9; NCOA3 inh: -3; SRC2 inh: -5; NCOA1 inh: 10; GalR3 antag: 1; LRH-1 inv ag: 20

Results for CCCCc1ccc(NC(=O)c2ccc(NS(C)(=O)=O)cc2)cc1 ?
NR2F2 inh: -8; NCOA3 inh: 14; SRC2 inh: -13; NCOA1 inh: 3; GalR3 antag: -4; LRH-1 inv ag: -3

What do the screens show for `Oc1ccc(CNc2ccccc2Br)c2cccnc12`?
NR2F2 inh: 14

Results for CCCCc1ccc(N/C(N)=N/c2nc(C)cc(C)n2)cc1 ?
NR2F2 inh: 49*; NCOA3 inh: 32; SRC2 inh: 37; NCOA1 inh: 10; GalR3 antag: 41*; LRH-1 inv ag: 16; VP16 Luc counter: 29*; COUP-TFII conf: 56*

Results for CCn1c(SCC(=O)Nc2ccccc2OC)nc2ccccc2c1=O ?
NR2F2 inh: 7; NCOA3 inh: 2; SRC2 inh: -7; NCOA1 inh: 17; GalR3 antag: 4; LRH-1 inv ag: 11

How did Cn1cc(/C=C/c2cc[n+](C)cc2)c2cc(F)ccc21 do in these assays?
NCOA3 inh: 20; NCOA1 inh: 5; LRH-1 inv ag: 6

How did CCOC(=O)[C@]12CCCCC/C=C\1N(Cc1ccc(OC)cc1)C(=O)[C@H]2CC(=O)NCC12CC3CC(CC(C3)C1)C2 do in these assays?
NR2F2 inh: -4; SRC2 inh: -7

What do the screens show for `CCOc1ccc(CN2CCN(C(=O)c3cccc4ccccc34)CC2)cc1`?
NR2F2 inh: 59*; NCOA3 inh: 13; SRC2 inh: 15; NCOA1 inh: 11; GalR3 antag: -2; LRH-1 inv ag: 16; VP16 Luc counter: 3; COUP-TFII conf: 35

Results for C=C(C)Cn1c(N2CCN(c3ccc(OC)cc3)CC2)nc2c1c(=O)n(C)c(=O)n2C ?
NR2F2 inh: 41*; NCOA3 inh: 14; SRC2 inh: -3; NCOA1 inh: 4; GalR3 antag: 10; LRH-1 inv ag: 11; VP16 Luc counter: 3; COUP-TFII conf: 15

How did CC(C)C[C@H]1COc2ccc(Cl)cc2S(=O)(=O)N1C[C@H](NC(=O)OC(C)(C)C)C(C)C do in these assays?
NR2F2 inh: 6; SRC2 inh: 5; GalR3 antag: -5

What do the screens show for `Cc1cc(C)cc(C(=O)OCCN2CCN(C3CN(Cc4cn(Cc5ccccc5F)nn4)S(=O)(=O)C3)CC2)c1` (stereo unspecified)?
NR2F2 inh: 49*; SRC2 inh: 14; VP16 Luc counter: -7; COUP-TFII conf: 6

What do the screens show for `Cc1sc2ncnc(N3CCCCC3)c2c1C`?
NR2F2 inh: -13; NCOA3 inh: 21; SRC2 inh: 18; NCOA1 inh: 0; GalR3 antag: -7; LRH-1 inv ag: 7

Results for Cc1cc(C)nc(/N=C(\N)Nc2ccc(-c3ccccc3)cc2)n1 ?
NR2F2 inh: 56*; NCOA3 inh: 47; SRC2 inh: 8; NCOA1 inh: 25; GalR3 antag: -7; LRH-1 inv ag: 29; VP16 Luc counter: 4; COUP-TFII conf: 35

How did CCCCNC(=O)C1(C)CCCCN1C(=O)c1ccc2c(c1)C(C)(C)CCC2(C)C (stereo unspecified) do in these assays?
NR2F2 inh: 38*; NCOA3 inh: -12; SRC2 inh: 21; NCOA1 inh: 25; GalR3 antag: -8; LRH-1 inv ag: 25; VP16 Luc counter: -4; COUP-TFII conf: 29

Results for O=C(COc1ccc(Br)cc1Cl)NC1CCCCC1 ?
NR2F2 inh: -7; NCOA3 inh: -61; SRC2 inh: -22; NCOA1 inh: -102; GalR3 antag: -3; LRH-1 inv ag: -37

How did COC(=O)CC#C[C@H](C)[C@@H](NS(=O)(=O)c1ccc([N+](=O)[O-])cc1)C(C)(C)C do in these assays?
NR2F2 inh: -7; SRC2 inh: -18; GalR3 antag: -4

Results for CCCCN(CCCNC(=O)c1ccc2c(c1)NC(=O)CN2C)c1ccccc1 ?
NR2F2 inh: 45*; NCOA3 inh: -2; SRC2 inh: 13; NCOA1 inh: 5; GalR3 antag: -5; LRH-1 inv ag: -15; VP16 Luc counter: 8; COUP-TFII conf: 14

Results for CCn1c(SCc2c(F)cccc2F)nc2sc3c(c2c1=O)CCCC3 ?
NR2F2 inh: -1; SRC2 inh: -8

How did CCc1c(-c2ccccc2F)ncn1Cc1cccc(-c2ccccc2)c1 do in these assays?
NR2F2 inh: 44*; SRC2 inh: 2; GalR3 antag: -8; LRH-1 inv ag: 29; VP16 Luc counter: -7; COUP-TFII conf: 7

What do the screens show for `Cc1ccc2oc(/N=C(\N)NC(=O)C(C)(C)C)nc2c1`?
NR2F2 inh: 93*; NCOA3 inh: 86*; SRC2 inh: 81*; NCOA1 inh: 83*; GalR3 antag: 4; LRH-1 inv ag: 83*; VP16 Luc counter: 88*; COUP-TFII conf: 105*

Results for CCOC(=O)N[C@H](C(=O)N1CCC[C@H]1C(=O)NC1CCCC1)C1CCCCC1 ?
NR2F2 inh: 1; SRC2 inh: -19; GalR3 antag: -7

Screening results deposited in PubChem by The Scripps Research Institute Molecular Screening Center.
